# From the supplement of paper PMC9950053
# Counter-ions that a name gives are not always drawn.
# System: Danio rerio larvae (5 dpf)
# Assay: habituation (activity change first vs second 5 min of 1-s interval sound, period 17) minus DMSO control (percentage points); higher = larger habituation measure than DMSO larvae
# Conditions: 10 µM; exposure time: 3 h pre-incubation + 3 h imaging
# Procedure: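 Wild-type 5 dpf zebrafish larvae (n=48 per drug, 96-well plates, 28.5 °C) were exposed to Tocris FDA-approved library compounds at 10 µM (0.1% DMSO) for 3 h before and 3 h during imaging. Images were taken every 6 s during visual (moving coloured lines) and acoustic stimuli, and larvae were tracked with the DeepLabCut-based Z-LaP Tracker. Each behavioural measure is the treated-group mean minus the DMSO vehicle control mean (n=844), in percentage points. This mapping covers compounds with 4-character plate codes.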
row,Structure (SMILES),habituation
1,COc1cc2c(cc1OC)C1CC(=O)C(CC(C)C)CN1CC2 (stereo unspecified) [Tetrabenazine],0.576
2,O=c1[nH]c2ccccc2n1C1CCN(CCCC(c2ccc(F)cc2)c2ccc(F)cc2)CC1 [Pimozide],-10.2
3,CC(O)(CS(=O)(=O)c1ccc(F)cc1)C(=O)Nc1ccc(C#N)c(C(F)(F)F)c1 (stereo unspecified) [Bicalutamide],-6.13
4,C=CCN1C[C@H](C(=O)N(CCCN(C)C)C(=O)NCC)C[C@@H]2c3cccc4[nH]cc(c34)C[C@H]21 [Cabergoline],5.7
5,CC[C@@H](C(N)=O)N1CCCC1=O [Levetiracetam],-2
6,CN1C[C@H](C(=O)N[C@]2(C)O[C@@]3(O)[C@@H]4CCCN4C(=O)[C@H](Cc4ccccc4)N3C2=O)C[C@@H]2c3cccc4[nH]cc(c34)C[C@H]21 [Dihydroergotamine mesylate],2.38
7,CC(C)C[C@H]1C(=O)N2CCC[C@H]2[C@]2(O)O[C@](NC(=O)[C@@H]3C=C4c5cccc6[nH]c(Br)c(c56)C[C@H]4N(C)C3)(C(C)C)C(=O)N12 [Bromocriptine mesylate],-1.05
8,C=C1C[C@@H]2[C@H](CC[C@]3(C)C(=O)CC[C@@H]23)[C@@]2(C)C=CC(=O)C=C12 [Exemestane],-2.71
9,N[C@@H]1C[C@H]1c1ccccc1 [Tranylcypromine hydrochloride],-2.8
10,Cc1cccc([C@H](C)c2c[nH]cn2)c1C [Dexmedetomidine hydrochloride],-10.4
11,CCN(C)C(=O)Oc1cccc([C@H](C)N(C)C)c1 [Rivastigmine tartrate],0.0925
